Experiment [1] in a line: inhibitors of TNFa-induced NFkB p65 translocation, primary screen, imaging, HUVEC, MLSMR starter and 10KST1 sets (AID 438;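 active means inhibition above 20% together with a positive visual image hit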;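 further: compound added about 3h40 before a 20 min TNFalpha stimulation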;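 on inhibition: signal is the nuclear over cytoplasmic p65 intensity ratio per well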). To be noted: HUVEC TNFa-induced p65 nuclear translocation; cell count: measured here: nuclei count (cytotoxicity indicator), at 2.08 µM; inhibition: at 2 µM, stronger effect = higher value, 0% TNFa-plus-vehicle, 100% no-TNFa wells.
The nature of experiment [2]: reduction of polyQ htt aggregates in cells – imaging, exon1htt(103Q)mCFP cells, high-content imaging, primary screen (AID 483;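 active means visual image review flags a hit and inhibition of aggregation exceeds 20%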;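 further: compound exposure lasted 3 days before fixation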;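 on nuclei count: percent of the per-plate median nuclei count of sample wells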). Conditions: exon1htt(103Q)mCFP cell line, aggregate imaging, at 2 µM; inhibition of aggregation: stronger effect = higher value; nuclei count: measured here: cell count, toxicity.
Experiment [3] is described as follows: endothelial E-selectin expression blockers – imaging, HUVEC, immunofluorescence, MLSMR starter and 10KST1 sets, primary screen (AID 487;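 active means visually confirmed hit in the image check and inhibition above 20%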;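 on inhibition: signal is fraction of cell area covered by stained E-selectin grains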;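 on nuclei count: 100% = median nuclei count of all wells on the same plate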). Conditions: HUVEC TNFalpha-induced E-selectin immunofluorescence imaging, at 2 µM; inhibition: stronger effect = higher value; nuclei count: measured here: cell number, toxicity.
The target of experiment [4] is Voltage-gated potassium channel subunit beta-2 (Rattus norvegicus) (UniProt P62483). Put plainly: inhibitors of rat Kvbeta2 reductase activity – biochemical, NADPH fluorescence, primary screen (AID 622;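 active means fluorescence slope higher than the sample average by over 3 SD, cut at about -0.22 in these data, passing the limit was not always enough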;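 further: slope of raw intensity against log time taken from 70 to 1610 s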). To be noted: recombinant KvBeta, 4-cyanobenzaldehyde reduction, at 10 µM, stronger effect = higher value.
Chain of Voltage-gated potassium channel subunit beta-2 (Rattus norvegicus) (P62483 whole entry, looked up): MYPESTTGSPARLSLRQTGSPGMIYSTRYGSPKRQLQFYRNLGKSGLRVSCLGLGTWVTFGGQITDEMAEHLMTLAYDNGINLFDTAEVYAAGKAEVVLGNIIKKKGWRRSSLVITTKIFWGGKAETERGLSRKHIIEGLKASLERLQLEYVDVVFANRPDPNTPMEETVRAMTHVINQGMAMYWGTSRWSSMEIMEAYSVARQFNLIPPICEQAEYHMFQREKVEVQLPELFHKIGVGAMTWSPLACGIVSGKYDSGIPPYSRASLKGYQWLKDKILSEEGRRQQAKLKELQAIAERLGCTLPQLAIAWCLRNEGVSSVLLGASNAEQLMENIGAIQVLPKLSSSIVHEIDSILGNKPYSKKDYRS
Experiment [5] shares this target. Put plainly: enhancers of rat Kvbeta2 NADPH turnover – biochemical, NADPH fluorescence, primary screen (AID 623;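 active means NADPH fluorescence slope more negative than the mean of all samples by about 3 SD, 99.7% confidence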;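 further: fluorescence intensity change per second fitted from 20 to 320 s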). To be noted: Recombinant KvBeta, NADPH fluorescence decrease slope, 10 min; at 10 µM; stronger effect = lower value.
Experiment [6] concerns the target Alpha-2C adrenergic receptor (Homo sapiens) (UniProt P18825). Put plainly: compounds altering alpha2C-coupled GIRK flux – cell-based, HEK293 alpha2C/GIRK1/2, thallium flux, primary screen (AID 624).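 Further: slope of fluorescence ratio to pre-addition baseline per second over 15 to 24 s.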 Conditions: thallium flux BTC fluorescence, at 10 µM, actives lie on both sides.
A short description of experiment [7]: blockers of RIG-like receptor reporter activation – cell-based, Sendai virus stimulus, luciferase, 10K MLSCN set, TLR/RLR signaling modifier project, primary screen (AID 602276;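 active means inhibition at or above 50% at 10 µM; inactive means inhibition below 50%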;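 further: firefly luciferase from ISG56 promoter only with Renilla not read in this screen; 0% = Sendai virus plus DMSO and 100% = medium plus DMSO without virus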). To be noted: HEK293 RL24 IRF3 luciferase reporter, at 10 µM, stronger effect = higher value.
The nature of experiment [8]: TLR3 IRF3 reporter activation blockers – cell-based, poly I:C stimulus, luciferase, 10K MLSCN set, primary screen (AID 602277;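 active means inhibition of the reporter signal at or above 50%; inactive means inhibition below 50%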). Conditions: HEK293-TLR3 RL24 IRF3 luciferase reporter, at 10 µM, stronger effect = higher value.

The structures appear in SMILES notation. Calls of active or inactive are those of the source.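 How the source made its calls, unless noted: active means fluorescence slope after compound addition differing from the mean of all screened samples at 99.7% confidence, in either direction; inactive means the rest.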

Chain of Alpha-2C adrenergic receptor (Homo sapiens) (P18825 whole entry, looked up): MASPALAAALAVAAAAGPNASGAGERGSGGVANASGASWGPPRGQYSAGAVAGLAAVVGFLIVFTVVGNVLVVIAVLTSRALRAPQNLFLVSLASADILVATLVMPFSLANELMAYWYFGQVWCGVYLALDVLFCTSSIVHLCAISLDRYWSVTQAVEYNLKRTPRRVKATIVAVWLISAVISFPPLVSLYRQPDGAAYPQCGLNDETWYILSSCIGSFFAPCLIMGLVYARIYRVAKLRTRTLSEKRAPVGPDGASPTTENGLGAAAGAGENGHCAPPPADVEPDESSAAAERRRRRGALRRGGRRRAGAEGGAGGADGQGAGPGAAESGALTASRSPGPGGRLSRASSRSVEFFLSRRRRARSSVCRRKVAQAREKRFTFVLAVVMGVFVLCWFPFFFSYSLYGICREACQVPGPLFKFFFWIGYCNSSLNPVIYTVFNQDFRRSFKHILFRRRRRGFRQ

Consider `CCOC(=O)c1c(N)sc(C(=O)N2CCOCC2)c1C`, for which the cell count in experiment [1] stood at 314. Further, the inhibition in experiment [1] was -11.5% (inactive); in experiment [3] it was -10.6% (inactive); in experiment [7], 16.8% (inactive); in experiment [8], 18.1% (inactive). Also, in experiment [2], the inhibition of aggregation is 12.2% (inactive). The figures for the nuclei count in experiment [2] and in experiment [3] were 103% and 119%, respectively. Besides, the fluorescence slope in experiment [4] is -0.345 (inactive). Besides, the NADPH fluorescence slope in experiment [5] was 2.6e-05 (inactive). Further, in experiment [6], the slope is 0.00763 (inactive).

In the case of `O=C1c2ccccc2C(=O)N1CNc1ccccc1`, in experiment [1], the cell count was 425. Also, the inhibition in experiment [1] is -2.7% (inactive); in experiment [3], -144% (inactive); in experiment [7], 7.68% (inactive); in experiment [8] it was -8.22% (inactive). For the same compound, the inhibition of aggregation in experiment [2] was -3.7% (inactive). The nuclei count in experiment [2] was 112%; in experiment [3] it was 118%. Moreover, in experiment [4], the fluorescence slope is -0.603 (inactive). In addition, the NADPH fluorescence slope in experiment [5] was -1.7e-05 (inactive). Besides, the slope in experiment [6] was 0.00312 (inactive).

Turning to `CC1=C(C(=O)NC2CCC(C)CC2)C2(CCC(C)CC2)OC1=O` (centres undefined), the cell count in experiment [1] is 640. Also, the inhibition is 17.2% (inactive) in experiment [1], 5.3% (inactive) in experiment [3], 10.7% (inactive) in experiment [7] and 15.1% (inactive) in experiment [8]. Moreover, the inhibition of aggregation in experiment [2] is -14.7% (inactive). For the same compound, the figures for the nuclei count in experiment [2] and in experiment [3] were 99.8% and 126%, respectively. Moreover, the fluorescence slope in experiment [4] is -0.486 (inactive). In addition, the NADPH fluorescence slope in experiment [5] was 7.7e-06 (inactive). Further, the slope in experiment [6] was 0.00549 (inactive).

In the case of `O=C(COc1ccc(=O)n(-c2ccccc2)n1)Nc1ccccc1`, the cell count in experiment [1] was 600. The inhibition was 8% (inactive) in experiment [1], 23.8% (inactive) in experiment [3], 9.72% (inactive) in experiment [7] and 23.6% (inactive) in experiment [8]. The inhibition of aggregation in experiment [2] was -6.4% (inactive). In addition, the nuclei count in experiment [2] was found to be 114%; in experiment [3], 119%. In addition, the fluorescence slope in experiment [4] is -0.471 (inactive). For the same compound, in experiment [5], the NADPH fluorescence slope is 7.6e-06 (inactive). For the same compound, the slope in experiment [6] is 0.00619 (inactive).

In the case of `CCC1Oc2ccc(C)cc2N(CC(=O)NCCCN2CCCCC2CC)C1=O` (centres undefined), the cell count in experiment [1] was 651. The inhibition in experiment [1] is -3.9% (inactive); in experiment [3], -34.9% (inactive); in experiment [7], 16.8% (inactive); in experiment [8] it was 38.8% (inactive). The inhibition of aggregation in experiment [2] was 26.7% (inactive). The results for the nuclei count in experiment [2] and in experiment [3] were 109% and 101%, respectively. Further, the fluorescence slope in experiment [4] was -0.41 (inactive). Moreover, the NADPH fluorescence slope in experiment [5] was 2.7e-05 (inactive). Moreover, the slope in experiment [6] is 0.0055 (inactive).

In the case of `CCOc1cc2[nH]c(=O)n(CCCCC(=O)NCc3ccco3)c(=O)c2cc1OCC`, the cell count in experiment [1] stood at 394. Moreover, the inhibition in experiment [1] was -17.9% (inactive); in experiment [3] it was -41.6% (inactive); in experiment [7], 9.08% (inactive); in experiment [8] it was 35.9% (inactive). The inhibition of aggregation in experiment [2] was -0.5% (inactive). Besides, the nuclei count stood at 117% in experiment [2] and 110% in experiment [3]. In addition, in experiment [4], the fluorescence slope is -0.508 (inactive). Also, in experiment [5], the NADPH fluorescence slope is -6e-05 (inactive). For the same compound, the slope in experiment [6] is 0.00662 (inactive).

With `Cc1ccc2oc(-c3ccccc3C(=O)O)cc(=O)c2c1`, in experiment [1], the cell count amounted to 363. In addition, the inhibition in experiment [1] was 10.8% (inactive); in experiment [3], -59.4% (inactive); in experiment [7], 12.1% (inactive); in experiment [8] it was 5.36% (inactive). Moreover, the inhibition of aggregation in experiment [2] is 2.4% (inactive). Further, the nuclei count came to 107% in experiment [2] and 125% in experiment [3]. Moreover, the fluorescence slope in experiment [4] was -0.627 (inactive). In experiment [5], the NADPH fluorescence slope is -1.2e-05 (inactive). Further, the slope in experiment [6] is 0.00399 (inactive).

Take `CC1CCC(NC(=O)C2(C)CCC(=O)N2Cc2cccnc2)CC1` (centres undefined): in experiment [1], the cell count came to 890. The inhibition in experiment [1] was -5.2% (inactive); in experiment [3], -7.7% (inactive); in experiment [7] it was 1.39% (inactive); in experiment [8], 32.6% (inactive). Further, the inhibition of aggregation in experiment [2] was 18.3% (inactive). Moreover, the results for the nuclei count in experiment [2] and in experiment [3] were 70.4% and 101%, respectively. The fluorescence slope in experiment [4] is -0.598 (inactive). In addition, the NADPH fluorescence slope in experiment [5] was -1.4e-05 (inactive). Further, the slope in experiment [6] was 0.00748 (inactive).

For the compound `COc1cc(NC(=O)Cc2ccccc2OC)cc(OC)c1`, the cell count in experiment [1] came to 575. The inhibition in experiment [1] was -4.8% (inactive); in experiment [3], -96.9% (inactive); in experiment [7] it was -19% (inactive); in experiment [8] it was -15% (inactive). In addition, the inhibition of aggregation in experiment [2] was 9.8% (inactive). Moreover, the nuclei count worked out at 81.8% in experiment [2] and 87.6% in experiment [3]. Also, the fluorescence slope in experiment [4] was -0.452 (inactive). In addition, in experiment [5], the NADPH fluorescence slope was -2e-05 (inactive). Moreover, the slope in experiment [6] is 0.00483 (inactive).

As to `CCOC(=O)C1=C(c2ccccc2)N2CCN=C2S1`, the cell count in experiment [1] was determined as 507. The inhibition is -12.1% (inactive) in experiment [1], -12.3% (inactive) in experiment [3], 1.18% (inactive) in experiment [7] and 6.97% (inactive) in experiment [8]. The inhibition of aggregation in experiment [2] is 18.9% (inactive). Further, the figures for the nuclei count in experiment [2] and in experiment [3] were 59% and 94.2%, respectively. In experiment [4], the fluorescence slope was -0.521 (inactive). The NADPH fluorescence slope in experiment [5] was -1.6e-06 (inactive). Also, the slope in experiment [6] was 0.00413 (inactive).

With `CSc1cccc(NC(=O)C2CCN(S(=O)(=O)c3ccc(F)cc3)CC2)c1`, the cell count in experiment [1] amounted to 376. Also, the inhibition is -0.2% (inactive) in experiment [1], -69.1% (inactive) in experiment [3], 16.9% (inactive) in experiment [7] and 39.3% (inactive) in experiment [8]. In addition, in experiment [2], the inhibition of aggregation was 10.8% (inactive). The nuclei count in experiment [2] amounted to 104%; in experiment [3], 115%. In experiment [4], the fluorescence slope was -0.353 (inactive). Moreover, the NADPH fluorescence slope in experiment [5] was 5.7e-05 (inactive). Besides, the slope in experiment [6] was 0.00752 (inactive).

Turning to `O=C(Nc1cccc2ccccc12)c1cnccn1`, in experiment [1], the cell count came out at 419. In addition, the inhibition is 11.7% (inactive) in experiment [1], -180% (inactive) in experiment [3], -180% (inactive) in experiment [7] and 99.3% (active) in experiment [8]. Besides, the inhibition of aggregation in experiment [2] is 5.1% (inactive). Also, the values for the nuclei count in experiment [2] and in experiment [3] were 96.9% and 117%, respectively. Further, the fluorescence slope in experiment [4] is -0.52 (inactive). Moreover, the NADPH fluorescence slope in experiment [5] is -3.3e-05 (inactive). Further, the slope in experiment [6] was 0.00645 (inactive).

As to `Cn1cccc1Cc1nnc(SCC(=O)Nc2ccc(F)cc2)n1-c1ccc(F)cc1`, the cell count in experiment [1] amounted to 843. Further, the inhibition in experiment [1] was 1.4% (inactive); in experiment [3], -45.2% (inactive); in experiment [7] it was 10.5% (inactive); in experiment [8], 27.7% (inactive). In experiment [2], the inhibition of aggregation was -2.2% (inactive). Further, the values for the nuclei count in experiment [2] and in experiment [3] were 95.4% and 116%, respectively. In addition, the fluorescence slope in experiment [4] was -0.592 (inactive). Moreover, the NADPH fluorescence slope in experiment [5] was -1.8e-05 (inactive). In experiment [6], the slope is 0.00531 (inactive).

On to `CN(C(=O)c1ccc2c(=O)n3c(nc2c1)CCCCC3)c1ccccc1`, for which the cell count in experiment [1] was found to be 588. Moreover, the inhibition in experiment [1] is -10.7% (inactive); in experiment [3] it was 63.2% (active); in experiment [7], 11.2% (inactive); in experiment [8], 8.93% (inactive). Further, the inhibition of aggregation in experiment [2] is 23.6% (inactive). Besides, the nuclei count in experiment [2] was found to be 93.9%; in experiment [3] it was 76.9%. In addition, in experiment [4], the fluorescence slope was -0.457 (inactive). Further, the NADPH fluorescence slope in experiment [5] is -0.000341 (inactive). In experiment [6], the slope was 0.00528 (inactive).

These data come from PubChem BioAssay.
